Shiga toxin inh: inhibitors of Shiga toxin in Vero cells. Vero cells, Shiga toxin protein synthesis inhibition reporter. actives 9.2% (n = 290,000). inhibition, % at 38.7 µM; in the data active = inhibition mostly above about 28%, no sharp cut-off; inactive = mostly below about 43%; note: 0% is about no effect
Giardia FBPA inh: Giardia lamblia aldolase inhibition; purified Giardia FBPA; A8B2U2; Potency, µM (series often up to 59.6 µM), inactives show at the top dose activity, negative = inhibition, usual class: inhibitors; actives 0.71% (n = 290,000); AID 2451; note: potency is the fitted concentration of half-maximal effect; % is set by controls: 0 for no effect and ±100 for the full control effect; nearly all actives have a fitted effect of over 55% in size
Target sequence (A8B2U2 whole entry, looked up): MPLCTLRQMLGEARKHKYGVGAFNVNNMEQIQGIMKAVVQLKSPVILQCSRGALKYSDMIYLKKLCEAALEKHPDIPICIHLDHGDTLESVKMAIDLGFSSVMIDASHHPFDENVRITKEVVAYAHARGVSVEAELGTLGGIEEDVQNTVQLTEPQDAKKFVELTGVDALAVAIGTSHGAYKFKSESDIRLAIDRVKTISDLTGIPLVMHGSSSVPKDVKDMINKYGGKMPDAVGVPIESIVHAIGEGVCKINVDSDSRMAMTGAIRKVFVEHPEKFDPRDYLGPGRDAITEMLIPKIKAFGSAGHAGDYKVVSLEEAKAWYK
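40 nM FBPA preincubated 10 min at RT with compound (up to 57.5 uM final), then substrate plus GAPDH/TPI/NAD/arsenate coupling and diaphorase/resazurin added. Fluorescence read after 20 min at RT, 525/598 nm.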
Tb PYK inh: blocks Trypanosoma brucei pyruvate kinase | Q57TT1 | TbPYK enzyme, Kinase-Glo Plus ATP luminescence, 45 min | Potency, µM (series often up to 76.8 µM), without a hit: top-dose activity, negative = inhibition, hits mostly inhibitors | actives 0.12% (n = 410,000); note: potency is the fitted concentration of half-maximal effect; % is set by controls: 0 for no effect and ±100 for the full control effect; nearly all actives have a fitted effect of over 50% in size
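Glycolytic pyruvate kinase of T. brucei was incubated with substrate, test compound and 130 uM ADP for 45 minutes at room temperature. Luminescent Kinase-Glo Plus signal was measured after 10 minutes.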
RE007 growth inh: less growth of the S. pombe RE007 Vpr strain. S. pombe RE007 Vpr strain, BacTiter-Glo ATP luminescence, 24 h. Potency, µM (titrated, usually from 92.2 µM), for the others: at the highest dose activity change, negative = less growth, usual class: inhibitors. actives 0.21% (n = 360,000); active = well fitted falling curve with a large enough effect; inconclusive = small, poorly fitted or top-dose-only effect; inactive = no such curve, though single readings can be large or run the other way; note: potency is the fitted concentration of half-maximal effect; % is set by controls: 0 for no effect and ±100 for the full control effect; nearly all actives have a fitted effect of over 50% in size
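Fission yeast RE007 carrying one integrated HIV-1 vpr copy, seeded at OD 0.01 in PMG+AL medium with 23 nL pinned compound. Grown 24 h at 30 degrees; viability read by BacTiter-Glo luminescence after 5 min.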
LmPK inh: LmPK (Leishmania mexicana) enzyme inhibition. Q27686. purified LmPK, Kinase-Glo ATP luminescence, 1 h. Potency, µM (doses to about 57.5 µM), for inactives: top-dose activity change, negative = inhibition, hits mostly inhibitors. actives 0.37% (n = 290,000); note: potency is the fitted concentration of half-maximal effect; % is set by controls: 0 for no effect and ±100 for the full control effect
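In 50 mM imidazole pH 7.2 with 7 mM MgCl2, LmPK (0.1 nM) turned over PEP (0.5 mM) and ADP (0.1 mM) for 1 h at room temperature. Luciferase read-out of ATP.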
CHX counter: affects cycloheximide protein synthesis inhibition readout, counter-screen; cell reporter, cycloheximide protein synthesis inhibition counterscreen; max response, %; actives 12% (n = 300,000); AID 2314; in the data active = max response mostly above about 13%, no sharp cut-off; inactive = mostly below about 14%; note: read at 38.3 µM for the half of the compounds with a filed dose; 0% is about no effect
Numbers without * were called inactive; u = inconclusive; x = no result given; + = active, no number; [ ] = dose if it differs, or a comment. The full list was thinned out, with hits kept by preference. Unless noted, calls come from the whole dose curve; as a rule, active = well fitted curve in the direction sought with a large enough effect; inconclusive = small, poorly fitted or top-dose-only effect, or another doubt; inactive = no such curve, though single readings can be large; an effect the other way counts as inactive or inconclusive.

SMILES	Shiga toxin inh	Giardia FBPA inh	Tb PYK inh	RE007 growth inh	LmPK inh	CHX counter
Cc1cc(C)c2c(N)c(C(=O)Nc3ccc(C)c(C)c3)sc2n1	123.7*	-10.1%	-2.7%	-15.2%	2.5%	32.9*
Oc1ccccc1C1CC(c2cccs2)=NC(c2cccc(Br)c2)N1 (centres undefined)	70.5*	-12.6%	-6.6%	u	-0.5%	42.2*
COc1cc2cc3c(N)c(C(=O)NCc4ccco4)sc3nc2cc1OC	53.8*	-24.9%	-21.1%	-18.6%	1.2%	16.1*
O=C(COC(=O)Cn1cc(C(F)(F)F)ccc1=O)NCc1ccccc1	x	x	-2.8%	-17.7%	x	x
Cc1ccc2nc(Cc3ccc(N)cc3)[nH]c2c1	75.3*	u	-6.3%	-4.1%	1.3%	19.7*
Cc1cccc(C)c1OCc1nc2c3cnn(-c4ccccc4Br)c3ncn2n1	x	x	1.8%	x	x	x
Cc1nn(-c2nnc(NC3CCCCC3)nn2)c(C)c1Br	+	-12.0%	0.9%	-28.6%	-8.4%	46.7*
CCCN1CCC(=O)N([C@H](CN=[N+]=[N-])CC(C)C)CC1	-6.0	-5.7%	-5.3%	-8.4%	8.3%	-0.5
CC(NC(=O)c1ccc(C#N)cc1)C1CC2CCC1C2 (centres undefined)	-9.6	0.7%	1.2%	-27.1%	-2.7%	5.1
COc1ccc2nc(-c3ccco3)c(-c3ccco3)nc2c1	55.8	u	u	u	-7.7%	53.9*
Clc1ccccc1CSc1nc2ccncc2[nH]1	66.5	-11.4%	-11.1%	-26.4%	-14.8%	21.0*
O=C(Nc1ccccc1F)C(Cc1ccccc1)N1Cc2ccccc2C1=O (centres undefined)	x	x	1.7%	x	x	x
O=C(Nc1scc(-c2ccccc2)c1C(=O)O)c1ccc(F)cc1	19.8*	-21.8%	-0.7%	3.5%	-8.2%	23.8*
CCc1cccc(NC(=O)C(c2ccccc2)N2Cc3ccccc3C2=O)c1 (centres undefined)	x	x	-11.4%	x	x	x
C(/C=C/c1ccccc1)=N/N1CCN(c2ccccc2)CC1	40.9	4.0%	-3.8%	0.0%	-20.1%	16.4*
O=C(Nc1nccs1)c1cccnc1	-11.4	-5.5%	-3.9%	-7.7%	-1.2%	1.8
Cc1cc(C(=O)NNc2c(Cl)cccc2Cl)no1	-9.6	-7.8%	0.5%	8.0%	6.0%	6.4
CCc1ccc(OCc2ccccc2C(=O)Nc2ccc3nc(C)cc(N)c3c2)cc1	34.9*	0.9%	x	x	x	26.7
Cc1occc1C(=O)NNC(=O)c1ccccc1Br	27.8*	-2.7%	-14.1%	-13.2%	-8.4%	12.5
Cc1ccc(NC(=O)COc2ccccc2C=O)cc1Cl	28.6	4.2%	1.0%	-0.4%	-4.9%	25.7*
O=C1C(C2=C(O)c3ccccc3C2=O)=Nc2ccccc21	65.5*	-20.9%	u	u	17.8µM*	25.0*
CC(C)Cc1cc(C(=O)Nc2c(F)cc(F)cc2Br)no1	36.8*	-3.1%	9.5%	-28.6%	7.2%	21.0
COc1cc(NC(=O)c2noc3c2CC(C(C)(C)C)CC3)cc(OC)c1OC (centres undefined)	x	x	2.5%	x	x	x
CC1CC(C)CN(c2oc(Cc3ccccc3)nc2C#N)C1 (centres undefined)	13.1	2.9%	-9.0%	4.1%	2.8%	6.1
CCC(C(=O)Nc1ccc(C(=O)OC)cc1)n1c(=O)c(-c2ccccc2NC(C)=O)nc2ccccc21 (centres undefined)	x	x	1.6%	x	x	x
COc1ccc2nc(-c3ccccc3)[nH]c(=O)c2c1	x	x	-1.8%	-26.6%	x	x
O=C(c1cccc(F)c1)N1CCC2(CCCN(c3ccc(-c4ccccc4)cc3)C2)CC1	x	-10.4%	19.1%	x	x	x
CCOc1ccc(-c2nnc(SCC(=O)NCc3ccccc3)nc2-c2ccc(OCC)c(OC)c2)cc1OC	x	x	-1.9%	x	x	x
CCCCSc1nnc2c(n1)OC(C)N(C(C)=O)c1ccccc1-2 (centres undefined)	x	x	-1.5%	x	x	x
CCCn1c(SCC(=O)NC2CC2)nnc1-c1cccs1	-30.7	x	-0.4%	-1.8%	-13.7%	-0.9

High-throughput results deposited in PubChem by National Center for Advancing Translational Sciences (NCATS).
